Only some compounds are listed: those with a hit (about 5.1% of all), similar ones and a draw of the others.
MPTP inh – permeability transition pore inhibition; isolated mouse mitochondria, Ca2+ swelling absorbance, 30 min; inhibition, % at 10 µM; 360,000 tested, 1.4% active; AID 602449;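 active = inhibition of 50% or more, scaled per plate between neutral and stimulator controls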;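 note: 0% = DMSO wells given calcium and 100% = 1 mM EGTA wells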
CRFBP-R2 block – antagonists of CRF-binding protein/CRF-R2 receptor complex; HEK293 CRF-R2/CRF-BP, CRF-induced calcium fluorescence; inhibition, % at 11.8 µM; 350,000 tested, 0.59% active;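 active = inhibition of the ligand-induced calcium signal above about 50% at the single tested concentration, limit read from the data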
CRFR2-BP ag – agonists of human CRF-binding protein/CRF-R2 receptor complex. HEK293 CRF-R2/CRF-BP, calcium dye fluorescence (FLIPR); percent of saturating CRF peptide response. activation, % at 13.2 µM. 350,000 tested, 0.46% active. AID 588473;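 active = activation of at least 50%, plus an integration ratio under a set limit after plate pattern correction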;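 note: plate controls were neutral control wells without compound for no effect and CRF at EC100 for full effect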
GRIN3A LBD mod – NR3A (human) ligand-binding domain modulation; NR3A LBD differential scanning fluorimetry, Tm shift; 0% = protein alone, 100% = glycine-bound protein; Tm shift relative to glycine control, % at 25 µM; 340,000 tested, 2.5% active;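 active = melting temperature shift of at least 10% of the positive control shift, at one fixed dose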
TMEM16A act – activates or potentiates the mouse TMEM16A chloride channel; 340,000 tested, 0.3% active; B-score at 10 µM; Q8BHY3; HEK293 TMEM16A/YFP-H148Q/I152L, iodide quench fluorescence; hits give low values;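 active = fluorescence-ratio B-score plate-corrected deviation score at least 3 library SD below zero, with starting fluorescence score within 5 deviations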;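 note: channel opened by trigger with iodide after compound preincubation; score built on the fluorescence ratio of max minus min over baseline; more negative score means more quench and so TMEM16A activation or potentiation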
TMEM16A inh – blocks the mouse calcium-activated chloride channel TMEM16A; HEK293 TMEM16A/YFP iodide influx fluorescence, ionomycin; normalized B-score (activity score, 25-100; higher = stronger inhibition) at 10 µM; 310,000 tested, 1.2% active;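 active = ratio plate-corrected score three or more library SD toward inhibition, starting fluorescence score within five deviations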;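 note: score derived from kinetic fluorescence span divided by baseline fluorescence per well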
* hit, by the source's call; i = inactive; x = not tested or not shown.

SMILES | MPTP inh | CRFBP-R2 block | CRFR2-BP ag | GRIN3A LBD mod | TMEM16A act | TMEM16A inh
NC(=O)NC(Cc1ccccc1)C(=O)NNC(=O)COc1ccccc1Cl (stereo unspecified) | -1 | -10 | 1 | -1 | i | x
O=C(NC(=S)Nc1ccc(-c2ccc(CO)o2)cc1)c1cccs1 | 0 | 10 | 2 | -4 | i | 100*
O=C(CC[C@H]1O[C@@H](n2cnc3c(NC(=O)c4ccccc4)ncnc32)[C@H](O)[C@@H]1O)NCCCN1CCOCC1 | -2 | x | x | x | x | x
Cc1cccc(N=C2NN=C(c3c(C)[nH]c4ccccc34)CS2)c1 | 2 | -12 | -1 | 19* | i | i
COc1ccc(OC)c(/C=N/n2c(-c3n[nH]c4c3CCC4)n[nH]c2=S)c1 | 1 | 6 | -1 | 14* | i | i
Cc1ccc(S(=O)(=O)N(CC(=O)Nc2ccccc2C(=O)O)c2cccc(Cl)c2C)cc1 | 36 | 50* | 2 | 4 | i | i
CN1CCc2c(sc(NC(=O)C3CCN(S(=O)(=O)c4cccs4)CC3)c2C(N)=O)C1 | -2 | 16 | 10 | 3 | i | i
COC(=O)c1nn(C)c(=O)[nH]c1=O | 1 | 6 | -1 | -3 | i | x
CCc1ccccc1NC(=O)c1cccc(NC(=O)/C=C/c2ccco2)c1 | 4 | -3 | 0 | -4 | i | 25*
O=C(Nc1ccccc1C(=O)O)c1cccc(NC(=O)c2ccccc2Br)c1 | 1 | 1 | -1 | -4 | i | i
CCOc1ccc2nc3cc(NCc4ccc(OC)cc4)ccc3c(N)c2c1 | 2 | -2 | 43 | 3 | -6.9* | i
OCCNc1nc(Nc2ccccc2)nc2ccccc12 | 11 | -7 | 0 | 0 | i | i
CCOC(=O)c1ccc(Nc2cc(C)nc(-c3ccccc3)n2)cc1 | 3 | -18 | 1 | 10* | i | i
Cn1cncc1C#Cc1ccc2cc(CCO)oc(=O)c2c1 | 0 | 14 | -1 | -3 | i | x
O=[N+]([O-])c1ccc(S(=O)(=O)NCCS(=O)(=O)N2CCN(c3ccccc3)CC2)cc1 | 2 | 3 | 0 | -1 | -29* | i
O=C(c1ccccc1)N1N=C(C(F)(F)F)CC1(O)c1ccc(F)cc1 (stereo unspecified) | 5 | 0 | -4 | -7 | i | 100*
O=C(CN1CCCC1)Nc1ccccc1Sc1ccccc1 | 21 | -67 | 52* | 0 | i | i
CN(Cc1nccn1C)C(=O)c1ccc(OC2CCN(CCc3ccccc3)CC2)cc1 | -1 | -7 | 3 | 2 | i | i
Cc1cccc2cc(CN(Cc3ccc(F)cc3)Cc3nnnn3C3CCCC3)c(=O)[nH]c12 | 1 | -18 | 0 | -1 | i | i
COc1ccccc1CCC(=O)Oc1ccccc1C#N | 0 | -7 | 0 | -3 | i | i
CC(C)c1ccc(NC(=O)Cn2nnc(C(=O)NCc3ccco3)c2N)cc1 | -1 | 2 | 3 | 12* | i | i
Cc1nc(N)sc1-c1csc(Nc2ccccn2)n1 | -1 | 0 | 2 | 0 | i | x
C[C@@H]1CN([C@H](C)CO)C(=O)CCCn2nncc2CO[C@@H]1CN(C)S(=O)(=O)c1ccccc1 | -1 | -6 | 5 | x | x | x
Oc1ccccc1N=N/C(=N/Nc1ccccc1O)c1ccccc1 | 0 | -21 | -2 | -4 | i | i
O=[N+]([O-])c1ccc(N/N=C/c2ccc(O)c(O)c2O)c(S(=O)(=O)N2CCOCC2)c1 | 3 | -11 | -2 | 23* | i | x
SMILES | MPTP inh | CRFBP-R2 block | CRFR2-BP ag | GRIN3A LBD mod | TMEM16A act | TMEM16A inh
C#CCOCCOCCOCCNc1nc(N2CCN(C(=O)[C@H](CCCN=C(N)N)n3cc(C(N)[C@@H](C)CC)nn3)CC2)nc(N2CCN(C(=O)[C@H](CCC(=O)O)n3cc([C@@H](N)CO)nn3)CC2)n1 (stereo partly specified) | 0 | 5 | 0 | 1 | x | x
CC(=O)c1cccc(NC(=S)NCCC2=CCCCC2)c1 | 6 | -2 | -2 | -5 | i | i
O=c1[nH]c2ccccc2nc1/C=C(\O)c1cccs1 | 0 | -195 | 224* | 0 | i | i
O=C(CN1CCCC1)Nc1ccc(S(=O)(=O)N2CCCCC2)cc1 | -1 | 3 | 0 | 0 | i | i
CSc1cccc(NC(=S)NC(=O)CCc2ccccc2)c1 | 1 | -31 | 0 | -11 | i | i
C(=C\c1ccccc1)/CSc1nnc(-c2ccncc2)n1Cc1ccco1 | 0 | 39 | -2 | 1 | i | i
COc1ccc(Cl)cc1NC(=O)c1cc(-c2cc(C)ccc2O)n[nH]1 | 41 | 3 | 5 | 300* | i | i
O=C1CC(N2CCCN(C3CC(=O)N(c4ccc(F)cc4)C3=O)CC2)C(=O)N1c1ccc(F)cc1 (stereo unspecified) | -1 | 7 | -1 | 1 | -8.6* | i
N#C/C(=C/c1ccc(-c2ccc([N+](=O)[O-])cc2)o1)C(=O)Nc1nc(-c2cccs2)cs1 | 2 | 6 | -1 | 4 | i | x
Cc1cccc(NC(=O)c2cc(-c3cc(Cl)ccc3O)n[nH]2)c1 | 1 | 6 | 3 | 36* | i | i
CN(c1ccccc1)S(=O)(=O)c1cccc(C(=O)OCC(=O)NCc2ccc3c(c2)OCO3)c1 | 2 | 35 | 3 | 13* | i | i
COc1cc([N+](=O)[O-])ccc1NC(=O)Nc1nc2c(s1)CCCC2 | 43 | -73 | -3 | 11* | i | i
O=C(Nc1ccccc1)c1ccc(S(=O)(=O)NCC2CCCO2)cc1 (stereo unspecified) | 0 | 9 | -2 | 0 | i | i
Cn1c(CC(=O)NNC(=O)c2ccccc2[N+](=O)[O-])nc2ccccc21 | -1 | 0 | 1 | -3 | i | x
Cc1ccc2nc(-c3ccc(SCC(=O)N4CCc5ccccc54)nc3)[nH]c2c1 | 4 | 9 | -1 | 23* | i | i
O=C(Cc1ccccc1)N/N=C/c1ccc(OC(=O)/C=C\c2ccco2)cc1 | 0 | 7 | -1 | 1 | i | i
CCOc1ccc(Br)cc1S(=O)(=O)Nc1ccc(C(=O)Nc2ccccc2OC)cc1 | 0 | -5 | 1 | 16* | i | i
COc1ccc2nc(NC(=O)c3ccc(F)cc3)sc2c1 | 3 | -16 | 0 | 10* | i | i
CCOC(=O)C1Oc2ccccc2C(c2ccc(OC)cc2)=C1C(=O)OC (stereo unspecified) | 0 | 18 | -4 | 13* | i | x
O=C1N/C(=N\S(=O)(=O)Cc2ccccc2)S/C1=C/c1cc([N+](=O)[O-])ccc1O | -2 | -132 | 104* | 8 | i | i

High-throughput results as filed in PubChem.
